The values that follow come from PubChem BioAssay (NCATS).

Unmarked numbers belong to inactive results. Results filed as inconclusive are left out. Entries that show only a call come without a potency. Calls of active or inactive are those of the source. The call rests on the fitted dose curve; in most records, active means well fitted curve in the direction sought with a large enough effect; inconclusive means small, poorly fitted or top-dose-only effect, or another doubt; inactive means no such curve, though single readings can be large; an effect the other way counts as inactive or inconclusive.

One test addresses Luciferin 4-monooxygenase (Photinus pyralis) (UniProt P08659). Put plainly: Primary firefly luciferase (FLuc) qHTS assay for identification of artifact compounds. (AID 1845220). Further: nearly all actives have a fitted effect of over 60% in size. The following applies: purified firefly luciferase, luminescence, 5 min; series mostly up to 54.1 µM. In a few lines: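 Compounds sat 15 min at room temperature with 10 uM luciferin and 10 uM ATP (pH 7.6 Tris acetate). Firefly luciferase (10 nM final) was then added, and luminescence was read 5 min later. Data normalized to no-enzyme and DMSO controls were Hill-fitted.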
A general note: In qHTS, concentration-response curves come from the screen itself.
With `C[C@@]1(C(=O)O)CC[C@]2(C)CC[C@]3(C)C4=CC(=O)c5cc(O)c(O)cc5[C@]4(C)CC[C@@]3(C)[C@@H]2C1`, the Potency result was “inactive”.
The same measure, in the same setting: the result for `COC1CC(OC2CCC3(C)C(CCC4C3CCC3(C)C(C5=CC(=O)OC5)C(OC(C)=O)CC43O)C2)OC(C)C1OC1OC(CO)C(O)C(O)C1O` (configuration not stated) reads “inactive”.
Still for that read-out and setting: then `COC1CC(=O)C23C(=O)NC(CC(C)C)C2C(C)=C(C)C(OO)C3/C=C(\C)CCC(O)C1O` (configuration not stated), with “inactive”; and `COc1c(C(C)C)cc2c(c1O)[C@@]1(C(=O)O)CCCC(C)(C)C1CC2` (some centres not stated), with “inactive”; and `CC1C/C=C/C(O)C(O)CC/C=C/c2cc(O)cc(O)c2C(=O)O1` (configuration not stated), with “inactive”.
On the same count and under the same terms, then `CCc1[nH]c2ccc(OC)cc2c1CCN(C)C`, with “inactive”.
For `CCC1NC(=O)C2C(Cl)C(Cl)CN2C(=O)C(C(C)O)NC(=O)CC(c2ccccc2)NC(=O)C(CO)NC1=O` (configuration not stated), the Potency entry was “inactive”.
With `CC(C)(O)[C@H]1O[C@H]2CC[C@@]3(C)[C@@](O)(CC[C@H]4Cc5c([nH]c6ccccc56)[C@@]43C)C2=CC1=O`, the Potency entry was “inactive”.
On the same count and under the same terms, then `COc1cc(C(=O)O[C@H]2[C@@H]3C=CO[C@@H](O[C@@H]4O[C@H](CO)[C@@H](O)[C@H](O)[C@H]4O)[C@@H]3[C@@]3(CO)O[C@@H]23)ccc1O`, with “inactive”.
Still for that read-out and setting: then `C[C@@H]1C(=O)O[C@H]2[C@H](O)[C@@]34[C@@H]5OC(=O)[C@@]3(O[C@@H]3OC(=O)[C@@H](O)[C@@]34[C@H](C(C)(C)C)[C@H]5O)[C@@]12O`, with “inactive”; and `COC(=O)C1(C)CCC(O)C2(C)c3cc(O)c(C(C)C)cc3C(O)C(OC(C)=O)C12` (configuration not stated), with “inactive”.
Still for that read-out and setting: the result for `CN1C(=O)c2ccccc2NC(=O)[C@]12O[C@@H]2c1ccccc1` reads “inactive”.

Tested on in another test: not listed separately
In words: Primary fluorescence-based thiol-reactive (MSTI) qHTS assay for identification of artifact compounds. (AID 1845221). Further: nearly all actives have a fitted effect of over 65% in size. Further: potency means the concentration at half of the fitted maximal effect.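 On activity change, negative = thiol reactive: thiol-reactive compounds lower the probe fluorescence signal.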 The following applies: MSTI thiol-reactivity probe, 1 h; series mostly up to 53.8 µM. In a few lines:
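Reactivity toward the thiol probe MSTI (4 uM) is scored by fluorescence at Ex/Em 525/598 nm after 1 h at room temperature. Acetyl-MSTI and MSTI define the activity scale.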
`COC1CC(OC2CCC3(C)C(=CCC4C3CCC3(C)C(C(C)OC5OC(COC6OC(CO)C(O)C(O)C6O)C(O)C(O)C5O)CCC43O)C2)OC(C)C1OC1OC(C)C(O)C(OC)C1O` (configuration not stated): the activity change, negative = thiol reactive was 0.542% [at 11.5 µM].
`COC(=O)C12C(=O)C(C)(O)C(=O)C1(C)C(C)=CC1C34CCC(OC3=O)C(C)(CO)C4CCC12C` (configuration not stated): the Potency was 2.6 µM (active).
For the compound `CC(C)=C1CC[C@]23CO[C@H](C2)[C@@](O)(C(=O)O)CCC13` (some centres not stated), the Potency entry is “inactive”.
Consider `C=CC(C)(O)CC/C=C(\C)C(=O)O[C@H]1[C@H](O)[C@@H](CO)O[C@@H](OC(=O)[C@]23CCC(C)(C)CC2C2=CCC4[C@@]5(C)CC[C@H](O[C@@H]6O[C@H](CO[C@@H]7OC[C@H](O)[C@H](O)[C@H]7O[C@@H]7OC[C@@H](O)[C@H](O)[C@H]7O)[C@@H](O)[C@H](O)[C@H]6O)C(C)(C)C5CC[C@@]4(C)[C@]2(C)CC3)[C@@H]1OC1OC(C)C(O[C@@H]2OC[C@@H](O)[C@H](O[C@@H]3OC[C@@H](O)[C@H](O)[C@H]3O)[C@H]2O)C(O)C1O` (some centres not stated), for which the activity change, negative = thiol reactive is 28.2% [at 11.5 µM].
On to `COC1C(O)C(OC2CCC3(C=O)C(CCC4C3CCC3(C)C(C5=CC(=O)OC5)CCC43O)C2)OC(C)C1OC1OC(CO)C(O)C(O)C1O` (configuration not stated), for which the Potency entry was “inactive”.
`COC1CC(O[C@H]2CC[C@@]3(C)C(=CCC4C3C(O)[C@@H](O)[C@]3(C)[C@@H](C(C)=O)CC[C@]43O)C2)OC(C)C1OC1CC(OC)C(OC2OC(C)C(O)C(O)C2O)C(C)O1` (some centres not stated): the activity change, negative = thiol reactive was 105% [at 11.5 µM].
Regarding `CC(N)Cc1c[nH]c2ccccc12` (configuration not stated), the Potency entry is “inactive”.
The same measure, in the same setting: then `CC(C)(C)c1cc(C(C)(C)C)c2c(c1)C(O)(C(F)(F)F)C(=O)O2` (configuration not stated), with 9.47 µM (active); and `CC[C@H]1CN2CC[C@H]1C[C@@H]2[C@@H](O)c1ccnc2ccc(OC)cc12`, with “inactive”; and `C=C(C)[C@H]1O[C@H]2CC[C@@]3(C)[C@@](O)(CC[C@H]4[C@@H]5OC(C)(C)[C@H]6C[C@@H]7C(=C)Cc8c(Cl)cc9[nH]c(c5c9c8[C@@]76O)[C@@]43C)[C@]23O[C@@H]3[C@H]1O`, with 6.3 µM (active).
The same measure, in the same setting: then `COC1C(O)C(C)OC(OC2C(CO)O[C@@H](O[C@@H]3CC4CCC5C(CC[C@]6(C)[C@@H](C7=CC(=O)OC7)CC[C@]56O)[C@@]4(C)[C@H](O)C3)C(O)C2O)C1O` (some centres not stated), with “inactive”; and `CC(=O)OC1CC(O)C2(C)C(CC(OC(C)=O)C3(C)C2CCC2(C)C(c4ccoc4)C(=O)C4OC423)C1(C)C` (configuration not stated), with “inactive”.
For the compound `CN1CCCC1CCOC(c1cc2nccc(C(=O)O)c2[nH]1)c1ccccc1Cl` (configuration not stated), the Potency result was “inactive”.
The same measure, in the same setting: then `Cc1c(Cl)cccc1S(=O)(=O)Nc1nc(CC(=O)N2CCN(C)CC2)cs1`, with “inactive”; and `CC(=O)OC1CC(O)C(C)(C)C2CC(OC(C)=O)C3(C)C(CCC4(C)C(c5ccoc5)C(=O)C5OC543)C12C` (configuration not stated), with “inactive”.
